Data taken from PubChem BioAssay.
Active and inactive are the calls of the source.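 How the source made its calls, unless noted: active means fluorescence slope after compound addition differing from the mean of all screened samples at 99.7% confidence, in either direction; inactive means the rest.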

Experiments:
[1] = inhibitors of TNFa-induced NFkB p65 translocation, primary screen, imaging, HUVEC, MLSMR starter and 10KST1 sets (AID 438;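 active means inhibition above 20% together with a positive visual image hit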;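 further: compound added about 3h40 before a 20 min TNFalpha stimulation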;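 on inhibition: signal is the nuclear over cytoplasmic p65 intensity ratio per well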); conditions: HUVEC TNFa-induced p65 nuclear translocation; cell count: measured here: nuclei count (cytotoxicity indicator), at 2.08 µM; inhibition: at 2 µM, stronger effect = higher value, 0% TNFa-plus-vehicle, 100% no-TNFa wells
[2] = reduction of polyQ htt aggregates in cells – imaging, exon1htt(103Q)mCFP cells, high-content imaging, primary screen (AID 483;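 active means visual image review flags a hit and inhibition of aggregation exceeds 20%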;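 further: compound exposure lasted 3 days before fixation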;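 on nuclei count: percent of the per-plate median nuclei count of sample wells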); conditions: exon1htt(103Q)mCFP cell line, aggregate imaging, at 2 µM; inhibition of aggregation: stronger effect = higher value; nuclei count: measured here: cell count, toxicity
[3] = endothelial E-selectin expression blockers – imaging, HUVEC, immunofluorescence, MLSMR starter and 10KST1 sets, primary screen (AID 487;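 active means visually confirmed hit in the image check and inhibition above 20%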;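 on inhibition: signal is fraction of cell area covered by stained E-selectin grains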;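 on nuclei count: 100% = median nuclei count of all wells on the same plate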); conditions: HUVEC TNFalpha-induced E-selectin immunofluorescence imaging, at 2 µM; inhibition: stronger effect = higher value; nuclei count: measured here: cell number, toxicity
[4] = target: Voltage-gated potassium channel subunit beta-2 (Rattus norvegicus) (UniProt P62483); experiment: inhibitors of rat Kvbeta2 reductase activity – biochemical, NADPH fluorescence, primary screen (AID 622;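 active means fluorescence slope higher than the sample average by over 3 SD, cut at about -0.22 in these data, passing the limit was not always enough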;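 further: slope of raw intensity against log time taken from 70 to 1610 s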); conditions: recombinant KvBeta, 4-cyanobenzaldehyde reduction, at 10 µM, stronger effect = higher value
[5] = target: Voltage-gated potassium channel subunit beta-2 (Rattus norvegicus) (UniProt P62483); experiment: enhancers of rat Kvbeta2 NADPH turnover – biochemical, NADPH fluorescence, primary screen (AID 623;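 active means NADPH fluorescence slope more negative than the mean of all samples by about 3 SD, 99.7% confidence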;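 further: fluorescence intensity change per second fitted from 20 to 320 s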); conditions: Recombinant KvBeta, NADPH fluorescence decrease slope, 10 min; at 10 µM; stronger effect = lower value
[6] = target: Alpha-2C adrenergic receptor (Homo sapiens) (UniProt P18825); experiment: compounds altering alpha2C-coupled GIRK flux – cell-based, HEK293 alpha2C/GIRK1/2, thallium flux, primary screen (AID 624); conditions: thallium flux BTC fluorescence, at 10 µM, actives lie on both sides;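 further: slope of fluorescence ratio to pre-addition baseline per second over 15 to 24 s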
[7] = blockers of RIG-like receptor reporter activation – cell-based, Sendai virus stimulus, luciferase, 10K MLSCN set, TLR/RLR signaling modifier project, primary screen (AID 602276;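 active means inhibition at or above 50% at 10 µM; inactive means inhibition below 50%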;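 further: firefly luciferase from ISG56 promoter only with Renilla not read in this screen; 0% = Sendai virus plus DMSO and 100% = medium plus DMSO without virus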); conditions: HEK293 RL24 IRF3 luciferase reporter, at 10 µM, stronger effect = higher value
[8] = TLR3 IRF3 reporter activation blockers – cell-based, poly I:C stimulus, luciferase, 10K MLSCN set, primary screen (AID 602277;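 active means inhibition of the reporter signal at or above 50%; inactive means inhibition below 50%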); conditions: HEK293-TLR3 RL24 IRF3 luciferase reporter, at 10 µM, stronger effect = higher value

Voltage-gated potassium channel subunit beta-2 (Rattus norvegicus), sequence (P62483 whole entry, looked up): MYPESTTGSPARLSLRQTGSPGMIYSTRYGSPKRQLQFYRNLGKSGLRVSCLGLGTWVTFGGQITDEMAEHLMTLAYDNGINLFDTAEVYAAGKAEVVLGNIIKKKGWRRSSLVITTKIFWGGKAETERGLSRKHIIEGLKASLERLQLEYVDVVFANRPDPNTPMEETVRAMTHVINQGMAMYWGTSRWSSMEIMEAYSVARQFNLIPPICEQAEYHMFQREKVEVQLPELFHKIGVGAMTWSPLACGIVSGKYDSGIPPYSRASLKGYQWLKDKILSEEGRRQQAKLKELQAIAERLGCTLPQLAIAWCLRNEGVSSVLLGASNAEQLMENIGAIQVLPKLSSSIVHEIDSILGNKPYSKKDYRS
Alpha-2C adrenergic receptor (Homo sapiens), sequence (P18825 whole entry, looked up): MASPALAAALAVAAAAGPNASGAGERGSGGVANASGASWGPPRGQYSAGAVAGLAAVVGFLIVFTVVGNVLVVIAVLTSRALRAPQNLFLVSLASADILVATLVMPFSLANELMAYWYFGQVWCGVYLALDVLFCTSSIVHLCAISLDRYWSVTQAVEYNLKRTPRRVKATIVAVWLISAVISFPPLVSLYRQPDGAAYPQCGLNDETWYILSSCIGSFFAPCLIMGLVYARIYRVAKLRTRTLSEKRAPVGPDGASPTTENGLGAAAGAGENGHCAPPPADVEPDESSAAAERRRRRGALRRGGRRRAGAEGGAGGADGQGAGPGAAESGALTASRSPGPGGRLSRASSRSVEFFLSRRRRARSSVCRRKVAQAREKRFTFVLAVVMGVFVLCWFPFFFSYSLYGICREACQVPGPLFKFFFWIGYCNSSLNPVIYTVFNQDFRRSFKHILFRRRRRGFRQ

SMILES | cell count [1] | inhibition [1] | inhibition of aggregation [2] | nuclei count [2] [%] | inhibition [3] | nuclei count [3] [%] | fluorescence slope [4] | NADPH fluorescence slope [5] | slope [6] | inhibition [7] | inhibition [8]
CCOC(=O)/N=C(/NC(=O)Nc1ccc(C(=O)OCC)cc1)OC | 266 | -3.6% (inactive) | 17% (inactive) | 92.2 | 7.6% (inactive) | 108 | -0.583 (inactive) | -6e-05 (inactive) | 0.00625 (inactive) | 13.9% (inactive) | 23.9% (inactive)
Cc1ccc(-c2nn(C)c(=O)c3ccccc23)cc1S(=O)(=O)NCCN1CCOCC1 | 325 | 5% (inactive) | 13.3% (inactive) | 100 | -24.7% (inactive) | 113 | -0.468 (inactive) | 4.7e-05 (inactive) | 0.00544 (inactive) | -17.1% (inactive) | 3.02% (inactive)
Cc1cc(C)n(-c2nc3sc4c(c3c3nnc(SCC(N)=O)n23)CC(C)(C)OC4)n1 | 368 | 6.9% (inactive) | -7.7% (inactive) | 88.2 | -4.5% (inactive) | 116 | -0.318 (inactive) | 3.6e-06 (inactive) | 0.00476 (inactive) | 6.12% (inactive) | 10.9% (inactive)
CCOC(=O)C(NC(C)=O)(NS(=O)(=O)c1ccccc1)C(F)(F)F (stereo not drawn) | 537 | -2.4% (inactive) | 18.4% (inactive) | 88.5 | 39.5% (inactive) | 90.8 | -0.616 (inactive) | 5.2e-06 (inactive) | 0.00712 (inactive) | 10.5% (inactive) | 14.2% (inactive)
O=C(Nc1cccnc1)c1ccc2c(c1)OCO2 | 696 | -16.9% (inactive) | 19.5% (inactive) | 80.6 | -9.7% (inactive) | 110 | -0.515 (inactive) | -3.5e-05 (inactive) | 0.00618 (inactive) | -19.3% (inactive) | -49.8% (inactive)
COc1ccc(C)cc1NC(=O)COCC(=O)O | 710 | -28.6% (inactive) | 4.1% (inactive) | 100 | -22.9% (inactive) | 102 | -0.605 (inactive) | -1.6e-05 (inactive) | 0.00568 (inactive) | -0.927% (inactive) | 9.35% (inactive)
CCn1c(SCC(=O)c2ccc(F)cc2)nnc1-c1ccoc1C | 423 | -19.4% (inactive) | -1.3% (inactive) | 78 | -50.4% (inactive) | 103 | -0.607 (inactive) | 1.4e-05 (inactive) | 0.00696 (inactive) | 6.99% (inactive) | 11.7% (inactive)
CCOc1ccc(N(C(C)=O)C2C=CS(=O)(=O)C2)cc1 (stereo not drawn) | 610 | -0.2% (inactive) | -4.3% (inactive) | 104 | -4% (inactive) | 139 | -0.496 (inactive) | -1.8e-05 (inactive) | 0.00613 (inactive) | 3.45% (inactive) | 19.5% (inactive)
